# Assay results: the supplement of paper PMC6555819
# Key:
# Experiment in all cases: PBM binding z-score (relative to random genomic background probes); higher = stronger binding; sequences stand for … in GC…GCGATTGACAGCGTAGAATGAAGG
# [1] = system: FXR:RXRa (NR concentration 270 nM, RXRa partner concentration 90 nM)
# Summary of the method: (§1)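 Regression normalization was applied to scanned fluorescence from custom Agilent 4×180K protein-binding microarrays. Before scanning, arrays were incubated 1 h with ligand-free nuclear receptor dimers, and binding was detected with antibodies against each partner (one per run). Binding z-scores use the random background probes as reference.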
# [2] = system: LXRa:RXRa (NR concentration 270 nM, RXRa partner concentration 90 nM)
# Summary of the method: as §1
# [3] = system: LXRa homodimer (NR concentration 270 nM)
# Summary of the method: as §1
# [4] = system: LXRb:RXRa (NR concentration 270 nM, RXRa partner concentration 90 nM)
# Summary of the method: as §1
# [5] = system: LXRb homodimer (NR concentration 270 nM)
# Summary of the method: as §1
# [6] = system: PPARa:RXRa (NR concentration 270 nM, RXRa partner concentration 90 nM)
# Summary of the method: as §1
# [7] = system: PPARg:RXRa (NR concentration 180 nM, RXRa partner concentration 90 nM)
# Summary of the method: as §1
# [8] = system: PPARg:RXRa 270nM:90nM, anti-RXR (NR concentration 270 nM, RXRa partner concentration 90 nM)
# Summary of the method: as §1
# [9] = system: PPARg:RXRa 30nM:10nM, anti-RXR (NR concentration 30 nM, RXRa partner concentration 10 nM)
# Summary of the method: as §1
# [10] = system: PPARg:RXRa 90nM:30nM, anti-RXR (NR concentration 90 nM, RXRa partner concentration 30 nM)
# Summary of the method: as §1
# [11] = system: PPARg:RXRa DBDmut IVT, anti-RXR (DBD mutation: RXRa K156A/R161A, NR concentration 270 nM, RXRa partner concentration 90 nM)
# Summary of the method: as §1
# [12] = system: PPARg:RXRa IVT, anti-PPARg (NR concentration 270 nM, RXRa partner concentration 90 nM)
# Summary of the method: as §1
# [13] = system: PPARg DBDmut:RXRa IVT, anti-PPARg (DBD mutation: PPARg1 K132A/R137A, NR concentration 270 nM, RXRa partner concentration 90 nM)
# Summary of the method: as §1
# [14] = system: PPARg DBDmut IVT, anti-PPARg (DBD mutation: PPARg1 K132A/R137A, NR concentration 270 nM)
# Summary of the method: as §1
# [15] = system: PPARg homodimer (NR concentration 180 nM)
# Summary of the method: as §1
# [16] = system: PXR:RXRa (NR concentration 270 nM, RXRa partner concentration 90 nM)
# Summary of the method: as §1
# [17] = system: PXR homodimer (NR concentration 270 nM)
# Summary of the method: as §1
# [18] = system: RARa:RXR (NR concentration 270 nM, RXRa partner concentration 90 nM)
# Summary of the method: as §1
# [19] = system: RARa homodimer (NR concentration 270 nM)
# Summary of the method: as §1
# [20] = system: RARb:RXRa (NR concentration 270 nM, RXRa partner concentration 90 nM)
# Summary of the method: as §1
Sequence,PBM binding z-score [1],PBM binding z-score [2],PBM binding z-score [3],PBM binding z-score [4],PBM binding z-score [5],PBM binding z-score [6],PBM binding z-score [7],PBM binding z-score [8],PBM binding z-score [9],PBM binding z-score [10],PBM binding z-score [11],PBM binding z-score [12],PBM binding z-score [13],PBM binding z-score [14],PBM binding z-score [15],PBM binding z-score [16],PBM binding z-score [17],PBM binding z-score [18],PBM binding z-score [19],PBM binding z-score [20]
ATCTCTAGTTAAGACTCAGTTCAGTGAAGAACGC,0.381,0.546,0.699,0.459,0.922,-0.0115,-0.0269,0.419,0.293,0.347,0.356,0.194,1.65,1.35,1.07,1.23,2.02,0.831,1.93,0.235
ATATGTAGGTTACATACGGGTCATTCAGGCTATG,2.41,4.56,1.98,2.83,0.718,4.43,6.06,4.92,2.62,4.19,7.45,7.06,2.47,2.75,1.74,3.1,0.979,3.65,0.636,2.33
GTACCAAGGTGAATAGGTCGGTGATGAGTAGGCG,0.606,0.247,-0.139,0.125,-0.619,1.64,1.24,1.29,0.291,0.711,1.48,2.82,-0.0174,0.489,0.98,0.296,0.0352,1.02,0.441,1.86
ATATCTAGGTAAAGATAGTTCAGTGAATGCAAAT,0.0166,3.97,0.545,0.556,0.365,2.2,3.15,1.99,1,1.6,5.82,5.59,2.76,1.53,1.12,0.896,0.584,0.384,0.705,0.775
ACTTACAGGTCAACGAGGTTATAGCACGCGTATA,6.79,5.97,3.32,4.66,1.8,5.76,5.5,5.63,2.14,4.37,4.4,4.7,1.92,1.44,2.53,5.25,5.38,4.94,1.81,4.52
TCGAGTAGGTTAGTCGGGGCATTCAGCCAACATA,-0.132,-0.201,-0.628,0.294,-0.855,0.44,-0.224,0.553,0.435,0.377,2.04,1.69,-0.526,-0.18,-0.242,-0.0448,-0.488,0.00411,-0.698,0.351
GCTTACGGGCCAAAGGTTATAGCATGAATAGAAT,1.52,1.75,-0.0531,2.24,-0.287,4.59,8.48,7.11,6.58,7.83,1.06,3.69,-0.252,0.373,0.626,2.27,0.0168,3.13,0.0801,1.81
AGTCAAAGTTCAGGACGGGGTAACGTAAAGCACG,4.41,4.06,1.34,2.69,1.48,3.58,4.9,5.07,2.19,4.12,0.312,2.3,1.25,1.24,1.87,3.66,1.28,3.45,1.36,4.13
ATCGAAAGGTCGTGAGATGAGTATACAGAAAGGC,4.78,3.98,0.0145,3,0.525,5.17,3.63,3.8,1.53,2.49,-0.3,1.61,1.59,1.02,1.18,3,0.0556,3.62,0.436,3.91
CCTACTGGGCCACGATAGGTCATTGATTCAGTGA,0.91,3.95,1.66,1.74,-0.503,2.79,2.44,3.11,0.577,1.86,5.57,5.44,0.89,-0.512,1.33,1.49,0.172,2.14,0.152,2.06
ATCTCTAGGTAAAGTTGAGTGAAAGATCGATAGA,0.674,0.644,-0.0419,0.163,0.646,0.992,1.37,2.56,1.23,2.07,2.32,2.1,0.815,1.27,0.789,-0.222,0.345,0.0645,0.741,0.652
CGTCCAAGGTCAGAGAGGTCGGTGAATGCCGAGT,4.71,3.52,0.408,2.4,-0.461,3.87,2,2.92,0.323,1.8,2.42,2.66,-0.525,-1.08,0.814,3.88,5.12,2.96,-0.301,4.51
ACTACAGGGTCATCGTAGGCCAGAGTACGCACAG,6.89,5.5,0.216,4.08,0.987,5.89,5.88,5.25,2.32,3.77,1.66,3.47,2.18,1.55,1.49,4.76,0.458,4.67,0.217,4.45
ATATGTATGTTACATCCGGGTCATTCAGGCTATG,1.15,1.58,0.696,2.06,0.763,2.94,1.75,1.55,0.754,1.22,3.22,3.46,1.61,1.67,1.16,2.54,1.37,2.59,0.761,1.52
GCTTATAGATCAAGGTTAAGAAAGACTAAGCTAA,0.198,0.766,-0.148,0.438,-0.382,1.4,0.991,1.57,0.403,1.13,0.775,0.678,0.643,0.713,0.58,0.457,-0.0715,0.879,0.134,0.997
CAAACTAGGTCACAGGTCAAAGTCGAGCCAACCA,6.7,5.19,3.25,4.68,1.16,6.88,12.3,9.67,10.4,11,8.4,9.27,4.16,4.09,4.17,4.41,0.711,5.81,0.827,4.7
ACAGACAGGTGATGAAGGTTACTCAGGCTATCAT,0.29,0.278,0.0459,0.276,-0.288,0.714,0.777,0.381,0.107,0.0691,0.431,0.604,0.785,-0.154,0.281,0.38,0.162,0.715,0.502,0.957
TTACCAAGGTGAAAGGTCGTTTATGCACGCCTTG,3.55,3.3,0.773,3.33,0.0475,5.2,8.69,7.73,6.93,8.46,2.69,4.38,1.05,0.279,1.68,3.9,0.719,5.53,0.296,2.75
GCATATAGGAAATACAAGGTGAAAGTCCGATTGT,-0.0334,-0.148,-0.095,0.0762,-0.434,0.727,0.752,0.734,-0.0341,0.81,-0.0437,0.645,-0.0022,0.353,0.365,0.166,0.0769,0.702,0.755,0.29
TAGCCTAGGTCATGGGCCACTATACCACGCGAAC,4.16,3.63,0.886,2.81,0.0878,4.15,4.04,4.19,1.48,3.31,2.09,3.43,0.102,-0.16,1.27,1.72,-0.144,2.66,-0.0929,3.8
TCTCGGAGGACACGAAATGTCAGAGCTCGACATC,0.755,0.358,-0.2,0.313,-0.55,0.168,0.208,1.09,2.37,1.62,1.31,-0.0738,0.273,-0.287,-0.365,-0.0137,-0.515,0.332,-0.679,1.56
CGAACTAGGTCATCCAGGACAGTGAGTACATTGA,4.32,2.81,0.741,1.9,0.24,4.49,7.45,6.5,3.99,5.85,8.47,8.31,2.59,1.36,2.5,2.8,8.11,2.46,0.186,3.92
CAAGCTAGGTCAAGGTCAAAGTCGGTTTGTGCCA,6.4,5.71,4.42,4.74,1.37,5.36,5.58,5.39,2.37,4.73,4.41,5.17,-0.662,0.302,3.54,5.15,1.35,5.06,1.43,5.2
CCTACTGGGCCACGAAAGGTCATTAATTCAGTGA,3.16,4.95,4.76,4.24,0.358,4.48,4.47,4.57,1.99,3.83,5.58,5.87,1.7,0.266,3.46,5.12,1.71,5.32,1.1,3.79
CAAACTAGGTCAAAGGGCAAAGTCGAGCCAACCA,6.12,5.04,1.25,4.01,0.969,6.94,12.9,10.6,11,11.7,8.37,8.59,2.1,1.17,2.46,4.09,0.769,6.57,0.986,4.51
ATCTCTAGGTAAGACTCAGTTCAGTGCAGAACGC,0.385,0.334,0.807,0.371,0.594,0.349,0.209,0.0288,0.281,0.195,1.92,1.08,0.985,1.26,1.53,1.14,1.56,0.346,1.16,0.33
CCTATTAGTTGAACATAAGGGCAACCGAAGCTCG,0.402,0.518,0.603,0.454,0.71,0.594,0.576,0.441,0.18,0.415,0.458,0.463,0.856,0.515,1.56,0.574,0.963,0.973,1.2,1.38
GCGACTGGGGCAGAGCAGGTTACCATAAGGTTGG,0.158,-0.389,-0.79,-0.197,-1.19,0.462,0.564,0.0587,-1.01,-0.178,3.52,2.22,-0.693,-0.694,-0.578,-0.201,-0.162,-0.103,-0.568,0.569
